Test results as given in PubChem BioAssay AID1159580 (chemical genetic matrix, 2015).
Among all 5,500 compounds or so, about 2,000 (36%) were called active. About 18% were inconclusive and are not listed. Rule as the data show it: active = normalized growth mostly below about 0.91 (no sharp cut-off); inconclusive = no clear call, values can overlap the other calls; inactive = mostly above about 0.92. This is one part of the list.

Experiment: chemical genetic growth profiling, strain panel (AID 1159580);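 also: tested at 20 µM; growth read once vehicle control cultures reached saturation at 30 °C; 1 = growth at the plate median or of vehicle wells; lower values mean less growth of the strain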
Settings: growth OD

Measured: normalized growth

Clc1ccc(COC(Cn2ccnc2)c2ccc(Cl)cc2Cl)c(Cl)c1 (configuration not stated)
active: S. cerevisiae deletion strains, locus YJR075W, strain HOC1, stronger effect = lower value 0.0654 | S. cerevisiae deletion strains, locus YKL009W, strain mrt4, stronger effect = lower value 0.0991 | S. cerevisiae deletion strains, locus YKL068W, stronger effect = lower value 0.0685 | S. cerevisiae deletion strains, locus YKL085W, strain MDH1 (second series), stronger effect = lower value 0.0665 | S. cerevisiae deletion strains, locus YKL085W, strain MDH1, stronger effect = lower value 0.0665 | S. cerevisiae deletion strains, locus YKL160W, strain elf1, stronger effect = lower value 0.0826 | S. cerevisiae deletion strains, locus YKL190W, strain CNB1, stronger effect = lower value 0.046 | S. cerevisiae deletion strains, locus YKR001C, strain vps1, stronger effect = lower value 0.0634 | S. cerevisiae deletion strains, locus YKR026C, strain gcn3, stronger effect = lower value 0.0698 | S. cerevisiae deletion strains, locus YKR091W, strain srl3, stronger effect = lower value 0.0616 | S. cerevisiae deletion strains, locus YLL001W, strain dnm1, stronger effect = lower value 0.0638 | S. cerevisiae deletion strains, locus YLL026W, stronger effect = lower value 0.0593 | S. cerevisiae deletion strains, locus YLL041C, strain sdh2, stronger effect = lower value 0.0595 | S. cerevisiae deletion strains, locus YLR027C, strain aat2, stronger effect = lower value 0.0575 | S. cerevisiae deletion strains, locus YLR039C, strain RIC1, stronger effect = lower value 0.0754 | S. cerevisiae deletion strains, locus YLR058C, strain SHM2, stronger effect = lower value 0.0389 | S. cerevisiae deletion strains, locus YLR102C, strain apc9, stronger effect = lower value 0.0667 | S. cerevisiae deletion strains, locus YLR113W, strain HOG1, stronger effect = lower value 0.128 | S. cerevisiae deletion strains, locus YLR221C, strain rsa3, stronger effect = lower value 0.0643 | S. cerevisiae deletion strains, locus YLR258W, strain gsy2, stronger effect = lower value 0.0636 | S. cerevisiae deletion strains, locus YLR262C, strain YPT6 (second series), stronger effect = lower value 0.0835 | S. cerevisiae deletion strains, locus YLR262C, strain YPT6, stronger effect = lower value 0.0925 | S. cerevisiae deletion strains, locus YLR268W, strain sec22, stronger effect = lower value 0.0664 | S. cerevisiae deletion strains, locus YLR320W, strain mms22, stronger effect = lower value 0.087 | S. cerevisiae deletion strains, locus YLR330W, strain CHS5, stronger effect = lower value 0.0522 | S. cerevisiae deletion strains, locus YLR342W, strain FKS1 (second series), stronger effect = lower value 0.0607 | S. cerevisiae deletion strains, locus YLR342W, strain FKS1, stronger effect = lower value 0.0655 | S. cerevisiae deletion strains, locus YLR357W, strain rsc2, stronger effect = lower value 0.124 | S. cerevisiae deletion strains, locus YLR370C, strain arc18, stronger effect = lower value 0.064 | S. cerevisiae deletion strains, locus YLR371W, strain rom2, stronger effect = lower value 0.0643 | S. cerevisiae deletion strains, locus YLR384C, strain iki3, stronger effect = lower value 0.0632 | S. cerevisiae deletion strains, locus YLR418C, strain cdc73, stronger effect = lower value 0.104 | S. cerevisiae deletion strains, locus YML016C, strain PPZ1, stronger effect = lower value 0.0516 | S. cerevisiae deletion strains, locus YML032C, strain rad52, stronger effect = lower value 0.0665 | S. cerevisiae deletion strains, locus YML120C, strain ndi1, stronger effect = lower value 0.0587 | S. cerevisiae deletion strains, locus YML124C, strain tub3, stronger effect = lower value 0.058 | S. cerevisiae deletion strains, locus YMR058W, strain fet3, stronger effect = lower value 0.0613 | S. cerevisiae deletion strains, locus YMR078C, strain ctf18, stronger effect = lower value 0.0692 | S. cerevisiae deletion strains, locus YMR125W, strain sto1, stronger effect = lower value 0.0759 | S. cerevisiae deletion strains, locus YMR129W, stronger effect = lower value 0.0593 | S. cerevisiae deletion strains, locus YMR205C, strain PFK2, stronger effect = lower value 0.0878 | S. cerevisiae deletion strains, locus YMR223W, strain ubp8, stronger effect = lower value 0.0663 | S. cerevisiae deletion strains, locus YMR231W, strain pep5, stronger effect = lower value 0.171 | S. cerevisiae deletion strains, locus YMR263W, strain SAP30, stronger effect = lower value 0.062 | S. cerevisiae deletion strains, locus YMR307W, strain GAS1, stronger effect = lower value 0.107 | S. cerevisiae deletion strains, locus YNL067W, strain RPL9B, stronger effect = lower value 0.0502 | S. cerevisiae deletion strains, locus YNL071W, strain lat1, stronger effect = lower value 0.0615 | S. cerevisiae deletion strains, locus YNL128W, strain TEP1, stronger effect = lower value 0.0612 | S. cerevisiae deletion strains, locus YNL153C, strain GIM3, stronger effect = lower value 0.0486 | S. cerevisiae deletion strains, locus YNL183C, strain NPR1, stronger effect = lower value 0.00703 | S. cerevisiae deletion strains, locus YNL209W, strain ssb2, stronger effect = lower value 0.0642 | S. cerevisiae deletion strains, locus YNL233W, strain BNI4, stronger effect = lower value 0.0542 | S. cerevisiae deletion strains, locus YNL248C, strain rpa49, stronger effect = lower value 0.0801 | S. cerevisiae deletion strains, locus YNL250W, strain rad50, stronger effect = lower value 0.0712 | S. cerevisiae deletion strains, locus YNL271C, strain bni1, stronger effect = lower value 0.0673 | S. cerevisiae deletion strains, locus YNL298W, strain CLA4, stronger effect = lower value 0.0653 | S. cerevisiae deletion strains, locus YNL307C, strain MCK1, stronger effect = lower value 0.0672 | S. cerevisiae deletion strains, locus YNL322C, strain KRE1 (second series), stronger effect = lower value 0.0752 | S. cerevisiae deletion strains, locus YNL322C, strain KRE1, stronger effect = lower value 0.0472 | S. cerevisiae deletion strains, locus YNR049C, strain mso1, stronger effect = lower value 0.0611 | S. cerevisiae deletion strains, locus YNR052C, strain pop2, stronger effect = lower value 0.0593 | S. cerevisiae deletion strains, locus YOL006C, strain TOP1, stronger effect = lower value 0.0836 | S. cerevisiae deletion strains, locus YOL012C, strain htz1 0.185 | S. cerevisiae deletion strains, locus YOL147C, strain pex11, stronger effect = lower value 0.059 | S. cerevisiae deletion strains, locus YOR001W, strain rrp6, stronger effect = lower value 0.0687 | S. cerevisiae deletion strains, locus YOR061W, strain CKA2, stronger effect = lower value 0.0316 | S. cerevisiae deletion strains, locus YOR069W, strain VPS5, stronger effect = lower value 0.052 | S. cerevisiae deletion strains, locus YOR070C, strain gyp1, stronger effect = lower value 0.061 | S. cerevisiae deletion strains, locus YOR080W, strain dia2, stronger effect = lower value 0.0651 | S. cerevisiae deletion strains, locus YOR083W, strain WHI5, stronger effect = lower value 0.0643 | S. cerevisiae deletion strains, locus YOR106W, strain vam3, stronger effect = lower value 0.0643 | S. cerevisiae deletion strains, locus YOR136W, strain idh2, stronger effect = lower value 0.0723 | S. cerevisiae deletion strains, locus YOR144C, strain elg1, stronger effect = lower value 0.0556 | S. cerevisiae deletion strains, locus YOR184W, strain ser1, stronger effect = lower value 0.0771 | S. cerevisiae deletion strains, locus YOR231W, strain MKK1, stronger effect = lower value 0.112 | S. cerevisiae deletion strains, locus YOR265W, strain rbl2, stronger effect = lower value 0.0604 | S. cerevisiae deletion strains, locus YOR270C, strain vph1, stronger effect = lower value 0.0973 | S. cerevisiae deletion strains, locus YOR290C, strain snf2, stronger effect = lower value 0.0739 | S. cerevisiae deletion strains, locus YOR316C, strain cot1, stronger effect = lower value 0.0648 | S. cerevisiae deletion strains, locus YPL051W, strain arl3, stronger effect = lower value 0.0665 | S. cerevisiae deletion strains, locus YPL055C, strain LGE1, stronger effect = lower value 0.0731 | S. cerevisiae deletion strains, locus YPL078C, strain atp4, stronger effect = lower value 0.0694 | S. cerevisiae deletion strains, locus YPL106C, strain sse1, stronger effect = lower value 0.128 | S. cerevisiae deletion strains, locus YPL240C, strain hsp82, stronger effect = lower value 0.0639 | S. cerevisiae deletion strains, locus YPL241C, strain CIN2, stronger effect = lower value 0.0503 | S. cerevisiae deletion strains, locus YPL256C, strain CLN2, stronger effect = lower value 0.129 | S. cerevisiae deletion strains, locus YPR119W, strain clb2, stronger effect = lower value 0.0606 | S. cerevisiae deletion strains, locus YPR141C, strain kar3, stronger effect = lower value 0.0743 | S. cerevisiae deletion strains, locus YPR163C, strain tif3, stronger effect = lower value 0.079 | S. cerevisiae deletion strains, locus YPR167C, strain met16, stronger effect = lower value 0.0606 | S. cerevisiae deletion strains, strain wtn01, stronger effect = lower value 0.0603 | S. cerevisiae strains, strain wild type, stronger effect = lower value 0.0493
